Assay results taken from PubChem BioAssay AID651724 (National Center for Advancing Translational Sciences (NCATS), 2012).
In all, about 340,000 compounds went through this assay and about 1,700 (0.5%) were called active. Inconclusive results (about 2%) are left out. Shown is part of a subset that was picked to be rich in actives. Values without a mark were called inactive. Rule as the data show it: active = activity change below about -65%; inconclusive = mostly about -30% to -63%; inactive = weaker than that.

system: CtBP / adenovirus E1A interaction (AlphaScreen); experiment: qHTS Assay for Inhibitors of the CtBP/E1A Interaction; details: AlphaScreen GST-E1A/His-CtBP binding, 1536-well; active compounds read low
Outline: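 AlphaScreen with 125 nM GST-E1A and 125 nM His-CtBP (5X stocks) in Tris pH 8.0, 300 mM NaCl, BSA, Tween 20, TCEP. Compounds preincubated 2 h at 37 deg C, then glutathione donor/nickel acceptor beads added for 1 h at 37 deg C in dark.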
% is scaled to controls: 0 for no effect and ±100 for the full control effect.

Compound	activity change
FC(F)(F)c1ccccc1Cc1c(-c2ccccc2)nc2c3ccccc3ccn12	6.14%
NC(c1ccccc1)c1csc(NC(=O)Nc2cccc(C(F)(F)F)c2)n1 (stereo unspecified)	-14.2%
COc1ccc(-c2cnc3c(c2)C(=O)N([C@H](C)CO)C[C@@H](C)[C@H](CN(C)Cc2ccccc2)O3)cc1	-12.8%
COc1ccc(CN2CCC(C)(Oc3cccc(F)c3)C2)c2ccccc12 (stereo unspecified)	-13.7%
Cc1ccc(OCCOCCOc2ccc(Br)cc2/C=N\NC(=O)c2ccncc2)cc1	-10.2%
COc1ccc(CCn2c(=N)c(C(=O)NCc3ccco3)cc3c(=O)n4cccc(C)c4nc32)cc1	-81.7% (active)
CC(=O)Nc1cc(-c2cccc(CO)c2)cn2c(-c3cccc(C(F)(F)F)c3)cnc12	3.79%
CCCCOCCCNC(=O)C[C@@H]1C[C@@]2(C(=O)OC)CCCCC=C2N(CCC2=CCCCC2)C1=O	-1.56%
Cc1cc(=O)[nH]c(N/N=C/c2c(C)nn(-c3ccccc3Cl)c2Cl)n1	5.1%
O=C(Nc1ccc(C(=O)O)cc1)/C(=C/c1ccc([N+](=O)[O-])cc1)NC(=O)c1ccccc1	-2.48%
Cc1ccc(Nc2ncnc3c2cnn3C)c(C)c1	3.32%
C=CCOCCN(C)C1=NS(=O)(=O)c2ccccc21	0.314%
Cc1nn(Cc2ccc(Cl)cc2)c(Cl)c1/C=N/NC(=O)c1cccnc1	-0.89%
CC(=O)NC(c1cccc(F)c1)c1nc(-c2cccc(F)c2)cs1 (stereo unspecified)	6.59%
O=C1c2ccccc2C(=O)c2c1cccc2N1CCN(Cc2ccccc2)CC1	-94.4% (active)
COC(=O)c1ccccc1N=NNc1ccc([N+](=O)[O-])cc1	-2.76%
CC(=O)Nc1cc(-c2ccccc2N(C)C)cn2c(-c3ccc(F)c(Cl)c3)cnc12	-22.9%
CCN(CC)CCCN=Cc1c(O)n(-c2ccc(C)cc2)c(=O)c2ccccc12	-3%
CCOC(=O)c1cc(-c2sc(NC(=O)c3ccccc3)nc2C)n(-c2ccc(Br)cc2)n1	0%
Cc1c(NC(=O)CSc2cccc3cccnc23)c(=O)n(-c2ccccc2)n1C	-87.1% (active)
CCOc1ccc(C(CC(=O)O)NC(=O)Cc2ccccc2)cc1OC (stereo unspecified)	-13.3%

Compound	activity change
CCCCc1c(-c2ccc(Br)cc2)ncn1CCc1ccccc1OC	-11.3%
CC(=O)Nc1cccc(-c2ccnc3c2CC(C)(C(=O)NCc2ccco2)O3)c1 (stereo unspecified)	-10.5%
CC1(C(=O)NS(=O)(=O)c2ccc3ccccc3c2)CCN1C(=O)C1(c2ccc(Cl)cc2)CCC1 (stereo unspecified)	-4.19%
CCCCC(=O)N(C)c1c(CC)nc2c(OCc3ccc(S(C)(=O)=O)cc3)cccn12	0.375%
Cc1ccc(Cn2c(C)c3cnn(CC(=O)NCc4ccccn4)c(=O)c3c2C)cc1	-24.7%
S=C(NN=Cc1ccccn1)Nc1ccccn1	-73.6% (active)
CSCCC(NC(=O)c1ccco1)C(=O)Nc1cc(C)ccn1 (stereo unspecified)	0.873%
CC1(C)OC(=O)C2=C(C[C@@H](C3CC3)O[C@H]2CCc2cccc(Cl)c2)O1	11.1%
CN(C)CCNC(=O)c1ccc(-c2cn3c(-c4ccc(Oc5ccccc5)cc4)cnc3cn2)cc1	-7.14%
COc1ccc([C@H]2CC(=O)C[C@@H](CCn3cc(CC4CCCC4)nn3)O2)cc1	-3.9%
CCN1CCN(C(c2cccnc2)c2cc(Cl)c3cccnc3c2O)CC1 (stereo unspecified)	-99.3% (active)
COc1cccc(NC(=O)CN(C)C(=O)c2cc(Cl)nc3ccccc23)c1	-3.92%
COc1cccc(/C=N/Nc2ncc(C(F)(F)F)cc2Cl)c1O	-98.2% (active)
Cc1ccc(/C=N/NC(=O)CSc2nc3ccccc3o2)cc1	-93.4% (active)
COC(=O)c1ccc(NCC(=O)c2ccccc2)cc1	6.11%
O=S(=O)(c1cccc(C(F)(F)F)c1)N1c2ccccc2-n2cccc2C1c1cccnc1 (stereo unspecified)	1.4%
O=C(CSc1nc2ccccc2o1)N1CCN(c2ccc(Cl)cc2)CC1	-0.51%
CCCOc1ccc(F)cc1-c1cc(C(=O)Nc2ccc(F)c(Cl)c2)[nH]n1	2.38%
CCc1cc(=O)oc2c(C)c(OCC(=O)NCCN3CCOCC3)ccc12	-6.07%
CC(C)c1cc(CN2CCOCC2)cc(C(C)C)c1O	4.14%
